# Test results from PubChem BioAssay AID1345082 (National Center for Advancing Translational Sciences (NCATS), 2018).
# Several values for one entry are separate records, joined by “and”; a condition that tells them apart may be missing. Equal entries are not always repeated. Out of some 94,000 compounds screened, about 4,000 (4.3%) were called active. Not shown: some 29% with an inconclusive outcome. This is one part of a sample in which actives are shown more often than they occur. Calls come from the whole dose curve; as a rule, active = well fitted inhibition curve with a large enough effect; inconclusive = small, poorly fitted or top-dose-only effect; inactive = no such curve, though single readings can be large or run the other way.
# Assay: Cytotoxic Profiling in NIH 3T3 Cell Line of Diverse Libraries Using Quantitative High-Throughput Screening; note: nearly all actives have a fitted effect of over 55% in size
# Settings: NIH 3T3 viability, CellTiter-Glo ATP luminescence, 48-72 h; series mostly up to 96.7 µM; activity change, negative = cytotoxicity: at the top concentration
# How it was run: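 ATP-dependent luminescence (CellTiter-Glo) served as the viability signal for NIH 3T3 cells treated with compound for 48 or 72 hr at 37 °C.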
# % is set by controls: 0 for no effect and ±100 for the full control effect; potency is the fitted concentration of half-maximal effect.
SMILES,Potency,"activity change, negative = cytotoxicity",outcome
COc1ccc(CC(=O)NC2CCN(Cc3ccc(-c4ccccc4OC)cc3)C2)cc1 (configuration not stated),31.6 µM (active),–,–
CCc1nnc([C@@H]2CC(F)(F)CN2C(=O)c2cc(C)oc2C)o1,–,-7.09% (inactive),–
O=C(COc1ccc(NC(=O)C2CC2)cn1)NCc1ccc(F)cc1F,–,-0.432% (inactive),–
O=C([C@@H]1C[C@H](Oc2ccccc2)CN1S(=O)(=O)c1cccnc1)N1CCCC1,–,-4.44% (inactive),–
COc1cccc([S+](=O)([O-])N2CCCC3(CC(c4ccccc4)=NO3)C2)c1 (configuration not stated),–,-14.2% (inactive),–
O=C(NC1CCCCC1)C1CCCN(c2nccc(Nc3ccccc3F)n2)C1 (configuration not stated),14.1 µM (active),–,–
Cc1ccc(CN2C[C@@H](CO)[C@H](c3nc(C)no3)C2)nc1,–,-11.2% (inactive),–
Clc1ccc(-c2nnc3n2CCN(Cc2cccc4ccccc24)C3)cc1,–,-1.44% (inactive),–
O=C(CCc1conc1-c1ccccc1F)NCc1cccc(Cl)c1,–,-26.3% (inactive),–
O=C(NCc1ccc(C(F)(F)F)cc1)c1ccc2nnc(-c3ccc(C(F)(F)F)cc3)n2c1,31.6 µM (active),–,–
CC1=C[C@@H](CNC2CCN(C)CC2)[C@H](C(C)C)C[C@H]1Cc1nc2ccccc2[nH]1,35.5 µM (active),–,–
COc1ccc(CNC(=O)c2c(C)sc3ccn(CC(C)C)c(=O)c23)cc1OC,–,-2.65% (inactive),–
COCCOCC(=O)N1CCC2(CC1)CC(N(C(=O)c1ccccc1)C1CC1)CCO2 (configuration not stated),–,–,inactive
COc1ccc(F)cc1-c1ccc(CN2CCC(NC(=O)c3ccccc3)C2)cc1 (configuration not stated),35.5 µM (active),–,–
O=C1Nc2ccc(-c3ccsc3)cc2C(=O)N2CC[C@H](NS(=O)(=O)c3cccs3)[C@@H]12,–,-25.8% (inactive),–
O=C(c1cccs1)N1CCOCC2(CN(Cc3cc(F)cc(F)c3)C2)C1,–,-19.7% [at 138 µM] (inactive),–
CC(C)Cc1cc(CNc2nc(C(C)(C)C)nc3c2cnn3C)no1,44.7 µM (active),–,–
Cc1nc(C(=O)N2CC[C@H](NS(=O)(=O)c3cccs3)C[C@H]2C(=O)N[C@H](Cc2c[nH]c3ccccc23)C(N)=O)cs1,–,2.43% (inactive),–
CC(C)NC(=O)C(C)[C@@H]1CC[C@@]2(C)CC[C@H](N[S+](C)(=O)[O-])[C@@H](C)[C@@H]2[C@H]1O (some centres not stated),–,-26.4% [at 138 µM] (inactive),–
CCN1CC2(CCN(Cc3c(OC)ccc(F)c3F)CC2)OC1=O,–,-17.4% (inactive),–
CN1C(=O)CC[C@]2(C(=O)NCC3CCCCC3)CCCC[C@@H]12,–,-6.67% (inactive),–
O=C1CCN(C(=O)c2ccc3ccccc3n2)CCCCCCN1,–,-19.4% (inactive),–
COc1ccccc1-n1c(=O)c(C(=O)N2CCN([S+](=O)([O-])c3cccs3)CC2)nc2cccnc21,–,–,inactive
O=C(NCc1ccncc1)c1csc(N2CCN(c3ccccc3F)CC2)n1,–,-23.9% (inactive),–
COc1ccc(NC(=O)N2CCCC(Cc3noc(-c4ccccc4)n3)C2)cc1 (configuration not stated),35.5 µM (active),–,–

SMILES,Potency,"activity change, negative = cytotoxicity",outcome
CCCN(CC1CCOC1)C(=O)Nc1ccccc1C(F)(F)F (configuration not stated),–,-7.03% (inactive),–
CNC(=O)[C@@H](c1ccccc1F)N1CCC[C@H]1C(=O)NCCOC,–,-12.7% [at 174 µM] (inactive),–
CCOC(=O)N1CCC(=O)N(Cc2ccccc2)Cc2cc(OC)ccc21,–,-26.4% (inactive),–
CC1=C[C@@H](CN2CCOCC2)[C@H](C(C)C)C[C@H]1Cc1nnc(-c2ccc([N+](=O)[O-])cc2)o1,35.5 µM (active),–,–
O=C(NC1CCN(c2nc3ncccc3o2)CC1)c1ccc(F)cc1,–,-19.8% [at 138 µM] (inactive),–
O=C1NC(=NC2CCCCC2)C2(CCCN([S+](=O)([O-])c3ccccc3)C2)N1c1cc(F)cc(F)c1 (configuration not stated),–,-18.3% (inactive),–
O=C(N[C@@H]1CN(c2ncccn2)C[C@H]1CO)c1ccco1,–,-10.3% (inactive),–
CCC(C)NC(=O)Cc1csc2nc(C)c(-c3cc(C)n(-c4ccc(C(C)C)cc4)n3)c(=O)n12 (configuration not stated),–,-34.3% (inactive),–
Cc1ccccc1S(=O)(=O)N1C[C@@H]2CCCN3CCC[C@@H]([C@H]23)[C@H]1CCCC(=O)N1CCOCC1,–,1.31% (inactive),–
CCCOCCCNC(=O)c1c(C)noc1-c1cc(OC)c(OC)c(OC)c1,–,-17.4% (inactive),–
Cc1cc(CNC(=O)C2CCCN(C3CCN(CCc4ccccc4)CC3)C2)on1 (configuration not stated),–,0.71% (inactive),–
COc1cccc(CN2CC3(C2)C(=O)N(Cc2ccccc2F)C(=O)[C@@H]2C[C@@H](O)CN23)c1,–,-5.45% (inactive),–
Cc1ccc2c(c1)C(C[C@H]1CN(C(=O)NC(C)C)CC[C@H]1CC(=O)O)=NCC2,–,1.35% [at 174 µM] (inactive),–
COc1ccc(-c2cc(C(=O)NCC#N)c3cnn(C)c3n2)cc1,15.8 µM (active),–,–
COCC1CN(C(C)=O)CC12CCN(C(=O)C1CC=CCC1)CC2 (configuration not stated),–,-5.78% (inactive),–
CC/C=C/CC(=O)N1CCC2(CCN(Cc3cccnc3)CC2)C(CO)C1 (configuration not stated),–,3% (inactive),–
CCCNc1cc(N2CCC(CCC(=O)Nc3ccc(C)cc3)CC2)ncn1,–,-17.3% (inactive),–
Cc1ccc2c(c1)nc1n2[C@@H](CNC(=O)c2ccccc2)COC1,–,-7.85% [at 138 µM] (inactive),–
CCOc1cc(=O)n2c(c1C(=O)NCCc1ccccc1)CCCCC2,–,–,inactive
Cc1ncccc1C(=O)N1CC2CC(C1)[C@H]1CCCC(=O)N1C2 (some centres not stated),–,-0.593% (inactive),–
CC(NC(=O)c1ccc(CN2C(=O)NC3(CCOCC3)C2=O)cc1)c1ccccc1 (configuration not stated),–,–,inactive
COc1ccc(C(=O)N2CCC(CCn3c(C)cnc3C3CC3)CC2)cc1,–,-23.3% (inactive),–
CN1c2cc(C(=O)Nc3ccc(F)cc3)ccc2C(=O)N2CCCCC21 (configuration not stated),–,-2.47% (inactive),–
COc1ccc([S+](=O)([O-])c2nnn3c2nc(NC2CCCC2)c2ccccc23)cc1,–,-9.25% (inactive),–
COCCN1CCN(C(=O)[C@@H]2Cc3cn(C)c4cccc(c34)[C@H](CC(C)C)N2)CC1,–,-2.5% [at 174 µM] (inactive),–

SMILES,Potency,"activity change, negative = cytotoxicity",outcome
Cn1ncc2c(C(=O)NCC(F)(F)F)cc(-c3ccc(C(F)(F)F)cc3)nc21,–,–,inactive
Cc1cc(N2CCC(NC(=O)c3cccc(N(C)C)c3)C2=O)ccc1F (configuration not stated),–,-13.1% (inactive),–
COCC(=O)N[C@@H]1CN(Cc2ccc(F)c(OC)c2)C[C@H]1CO,–,-13.2% (inactive),–
CCc1nc2c(c(-c3ccc(OC)cc3)n1)CCN(CC1CCCCC1)CC2,–,-2.8% (inactive),–
O=C(NC1CCOC1)c1ccc2oc(-c3ccc(C(F)(F)F)cc3)nc2c1 (configuration not stated),–,-13.7% (inactive),–
COc1ccc(CNC(=O)c2cccc3c2CCN3C(=O)c2ccc(F)cc2)cc1OC,39.8 µM (active),–,–
COc1ccc(CC(=O)N2CCC[C@@H]2C(=O)N2CCC(N3CCOC3=O)CC2)cc1,–,-3.95% (inactive),–
Cc1noc(-c2ccccc2OC2CCN(C(=O)c3cnccc3C)C2)n1 (configuration not stated),–,-15.5% (inactive),–
COc1cccc(-c2cc(C(=O)Nc3cccc(F)c3)c3cnn(C)c3n2)c1,–,-21.1% (inactive),–
COc1ccc(C(=O)NCc2nnc3cc(-c4nc(C)no4)ccn23)cc1,–,-12.2% (inactive),–
Cn1ncc2c(C(=O)N3CCC(c4ccccc4)CC3)cc(-c3ccc(F)cc3)nc21,39.8 µM (active),–,–
COCc1cc(=O)n(CC(=O)NCc2ccc(C)cc2)c(N2CCOCC2)n1,–,1.74% (inactive),–
O=C(CC1CC1)N1C[C@H]2OC(=O)N(CCc3cccc(Cl)c3)[C@H]2C1,–,-8.22% (inactive),–
COc1ccc(CNC(=O)CC[C@@H]2CNC(=O)[C@@H]3C[C@H](NC(=O)NC(C)C)CN23)cc1,–,–,inactive [at 174 µM]
COc1cncc(-c2cccc(COc3ccc4c(cnn4CC[S+](C)(=O)[O-])c3)c2)c1,56.2 µM (active),–,–
CN1CCCN(C(=O)c2ccoc2)c2ccccc21,–,-21.9% (inactive),–
COCC(=O)NCCC1CCN(C(=O)Nc2cc(F)cc(F)c2)CC1,–,-8.74% (inactive),–
Cc1cc(C(=O)N[C@H](C)c2c(-c3ccc(F)cc3)noc2C(=O)O)nn1C,–,–,inactive [at 138 µM]
CCCOC(=O)N1CCCC(c2nccn2CCCN(C)C)C1 (configuration not stated),–,0.743% (inactive),–
CN1CCC(NC[C@H]2O[C@@H]3C[C@@H](CC(=O)NCc4cnn(C)c4)O[C@@H]3[C@@H]2O)CC1,–,1.18% [at 174 µM] (inactive),–
Oc1ccccc1CN1CCOC[C@H]1c1ncc(-c2ccc(C(F)(F)F)cc2)[nH]1,50.1 µM (active),–,–
CC(C)C(=O)N1CCC(OC2CCN(Cc3ccccc3)CC2)CC1,–,-29.4% (inactive),–
COc1ccc(-c2cccc(C(=O)NCc3cccc(Cl)c3)c2)nn1,35.5 µM (active),–,–
COc1ccc(-c2ncc3c(n2)OCCN(Cc2ccccc2)C3=O)cn1,35.5 µM (active),–,–
CC(C)N1CC2(C1)C(=O)N(CCCN1CCCC1=O)C(=O)[C@@H]1C[C@@H](O)CN12,–,0.0127% [at 174 µM] (inactive),–

SMILES,Potency,"activity change, negative = cytotoxicity",outcome
CNC(=O)c1cc(C)nc2onc(C3CCN(C(=O)C4CCCCC4)C3)c12 (configuration not stated),–,-26.6% (inactive),–
Cc1cccc(C)c1-c1nc(C(=O)N2CCN(c3ncccn3)CC2)n2ccccc12,39.8 µM (active),–,–
Cc1ccc(NC(=O)[C@@H]2CNC[C@H](C(=O)NCc3ccccn3)C2)cn1,–,-2.8% (inactive),–
Cc1ccc(F)cc1S(=O)(=O)N1CCC(OC2CCN(Cc3ccccc3)CC2)CC1,35.5 µM (active),–,–
Cc1cccc(-c2cccc(CN3CCC(NC(=O)Cc4ccc(F)cc4)CC3)c2)c1,28.2 µM (active),–,–
COc1ccc(-c2cccc(C(=O)N3CCC(NC(=O)c4ccc(C(F)(F)F)cc4)CC3)c2)nn1,–,-27.6% (inactive),–
COc1ccc(-c2nc3ccncc3[nH]2)cc1,10 µM (active) and 17.8 µM (active),–,–
CC(C)(C)c1nc(C(=O)N2CCOCC2)n2ccccc12,–,-17.5% [at 138 µM] (inactive),–
COc1cccc(NC(=O)c2c(OC)cc(=O)n3c2CCCC3)c1,–,–,inactive
c1ccc(CO[C@@H]2CO[C@H]3[C@@H]2OC[C@@H]3n2nnnc2SCc2ccco2)cc1,89.1 µM (active),–,–
Cc1ccc(S(=O)(=O)N2C[C@@H](F)C[C@H]2C(=O)N2CCCCC2)cc1Cl,–,-31.4% (inactive),–
O=C(C1CCCC1)N1Cc2ccccc2CC2(CCCCN2CC2CCNCC2)C1 (configuration not stated),17.8 µM (active),–,–
CN(C)C[C@@H]1CN(C2CCOCC2)C[C@H]1NC(=O)c1ccco1,–,2.09% (inactive),–
Cc1oc(-c2cc(F)ccc2F)nc1CN1CCN(c2ccccc2)CC1C (configuration not stated),–,-9.27% (inactive),–
CCn1cc(S(=O)(=O)N2CC[C@H](CNC(C)=O)[C@H](N(C)C)C2)cn1,–,-3.26% (inactive),–
Cc1oc(-c2cccs2)nc1CN1CCOC(Cc2ccccc2)C1 (configuration not stated),–,-23.1% (inactive),–
O=C(NCCOc1ccccc1)c1nc2c(o1)CCN(CC1CCCCC1)CC2,79.4 µM (active),–,–
CSc1ccc(-c2cccc(CN3CCC(N[S+](=O)([O-])c4cccs4)CC3)c2)cc1,12.6 µM (active),–,–
NCC(=O)N1Cc2ccccc2CC2(CCCCN2CC2CCOCC2)C1 (configuration not stated),–,-0.121% (inactive),–
COc1ccc(-c2cc(-c3cccc4[nH]ncc34)cn3cncc23)cn1,14.1 µM (active),–,–
COC1C(=O)N(c2cccc(F)c2)C12CCN(C(=O)C1(c3ccccc3)CC1)CC2 (configuration not stated),–,-15.4% (inactive),–
Cc1noc(C)c1CC(=O)NCC12CCC=C1N(Cc1ccccc1)C(=O)CC2 (configuration not stated),–,-15% (inactive),–
